Shown are actives, neighbours in structure and some others; about 28% of the full set was active somewhere.
Mac1 fbg enh: CD11b/CD18-fibrinogen binding enhancement. K562 CD11b/CD18 adhesion to fibrinogen, ATPlite luminescence. activation, % at 10 µM. 93,000 compounds, 0.07% hits;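 active means 10 µM primary screen giving 50% or more activity, confirmed by 40% or more on retest at that dose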
Target sequence (P05107 whole entry, looked up, other chains not shown): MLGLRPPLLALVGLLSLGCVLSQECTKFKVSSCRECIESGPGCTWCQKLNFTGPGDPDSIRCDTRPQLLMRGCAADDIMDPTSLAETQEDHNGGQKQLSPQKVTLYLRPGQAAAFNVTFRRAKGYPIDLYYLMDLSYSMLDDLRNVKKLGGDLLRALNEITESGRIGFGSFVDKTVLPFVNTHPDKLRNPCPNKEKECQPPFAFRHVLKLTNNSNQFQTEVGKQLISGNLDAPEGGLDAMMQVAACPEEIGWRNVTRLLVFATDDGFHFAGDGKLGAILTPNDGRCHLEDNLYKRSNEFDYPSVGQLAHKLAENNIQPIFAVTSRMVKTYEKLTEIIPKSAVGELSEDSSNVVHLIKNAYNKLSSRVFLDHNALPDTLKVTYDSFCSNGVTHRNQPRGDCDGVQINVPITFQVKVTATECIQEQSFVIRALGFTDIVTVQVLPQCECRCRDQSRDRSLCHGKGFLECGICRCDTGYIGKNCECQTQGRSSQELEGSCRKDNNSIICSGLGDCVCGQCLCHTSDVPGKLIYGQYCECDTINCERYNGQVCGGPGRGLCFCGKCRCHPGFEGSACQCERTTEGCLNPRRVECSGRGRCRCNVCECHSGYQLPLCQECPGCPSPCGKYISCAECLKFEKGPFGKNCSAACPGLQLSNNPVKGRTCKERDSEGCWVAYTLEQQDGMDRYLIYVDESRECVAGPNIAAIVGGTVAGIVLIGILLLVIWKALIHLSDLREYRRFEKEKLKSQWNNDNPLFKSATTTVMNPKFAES
CYP2C9 inhib: blocks human cytochrome P450 2C9. P11712. CYP2C9 Supersomes, luciferin-H conversion, luminescence. inhibition, % at 5 µM. 96,000 compounds, 20% hits. AID 777;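 active means blocking of liver enzyme CYP2C9 beyond about 50% at 5 µM, limit read from the data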
CYP2C19 activ: increases human CYP2C19 enzyme activity | P33261 | 96,000 tested, under 10 active | activation factor at 5 µM | AID 1025 | recombinant CYP2C19, luciferin-H EGE luminescence; hits give high values; 0 = fully inhibited enzyme, 1 = untreated enzyme;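 active means activation factor of at least 2 at 5 µM in the primary screen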;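 further: 0 = wells with 2.5 mM tranylcypromine and 1 = vehicle-only wells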
CYP2C9 act: increases human cytochrome P450 2C9 activity; P11712; recombinant CYP2C9, luciferin-H conversion, luminescence; hits give high values; factor 1 = untreated enzyme, 0 = blocked; activation factor at 5 µM; 96,000 compounds, 1.4% hits; AID 1024;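 active means activation factor of 2 or more for CYP2C9 at a 5 µM dose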;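 further: 0 = sulfaphenazole-blocked wells and 1 = vehicle-only wells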
Mac1 fbg inh: CD11b/CD18-fibrinogen binding inhibition; P05107+P11215; K562 CD11b/CD18 adhesion to fibrinogen, ATPlite luminescence; Mn2+ added to activate the integrin; inhibition, % at 10 µM; 93,000 compounds, 0.54% hits; AID 1497;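 active means primary inhibition of 50% or more at 10 µM, then 40% or more on retest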
CYP2C19 inh: inhibitors of human CYP2C19; P33261; CYP2C19 Supersomes, luciferin-H EGE luminescence, 30 min; inhibition, % at 5 µM; 96,000 compounds, 21% hits;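 active means CYP2C19 inhibition above a set limit at 5 µM in the primary screen, cut at about 50% in these data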;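 further: plate controls were negative control wells for no effect and 2.5 mM tranylcypromine positive control for full effect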
Starred values were filed as active, the others as inactive; · = not tested or not shown.

SMILES	Mac1 fbg enh	CYP2C9 inhib	CYP2C19 activ	CYP2C9 act	Mac1 fbg inh	CYP2C19 inh
O=S(=O)(Cc1ccccc1)N1CCCC1	-2	-11	0.7	1.1	-20	31
CCC(=O)Nc1ccc(C(=O)N/N=C/c2ccc([N+](=O)[O-])cc2)cc1	20	·	·	·	-9	·
Cc1ccc(S(=O)(=O)NC(c2ccccc2)C(C)C(=O)n2nc(C)cc2C)cc1 (stereo unspecified)	0	50	0	0.5	-38	100*
Clc1cccc(Cl)c1/C=C/c1nc2ccccc2[nH]1	-4	84*	0.7	0.2	75	32
CCN(C(=O)CCS(=O)(=O)c1ccc(Br)cc1)c1ccc2c(c1)OCO2	3	6	0.3	0.9	-3	67*
CCn1c(SCC(=O)Nc2ccc3c(c2)OCCO3)nnc1-c1ccco1	0	21	0.8	0.8	-13	15
CCOC(=O)CSc1nnc(CSc2nc3ccccc3s2)n1C	-5	2	0.6	1	9	44
CCN(CC)C(=O)CSc1nnc(CNc2ccc(F)cc2)o1	·	-7	1.1	1.1	·	-9
COc1cc2c(cc1NC(=O)CC1SC(N3CCCC3)=NC1=O)oc1ccccc12 (stereo unspecified)	-2	4	0.9	1	-5	9
Cc1ccccc1CS(=O)(=O)CCC(=O)NCCN1CCN(c2cccc(Cl)c2)CC1	-5	25	0.8	0.8	15	21
O=c1cc(CO)occ1OCc1ccccc1	-5	-7	1.1	1.1	11	-11
CCCC(C)NC(=O)COC(=O)c1ccc(Cl)c(S(N)(=O)=O)c1 (stereo unspecified)	-1	-34	0.9	1.3	-2	7
COc1ccc(OCCNS(=O)(=O)c2ccccc2)cc1	-1	82*	0.1	0.2	-3	86*
CSC(=NC#N)N1CCN(c2ccc(Cl)cc2)CC1	·	43	0.1	0.6	·	86*
O=C(Nc1nccs1)c1cc2c(s1)-c1ccccc1OC2	30	10	0.8	0.9	3	17
COc1ccc(-c2nnc(-c3ccc(Br)o3)o2)cc1OC	-4	31	0.4	0.7	4	56*
CCN(CC)S(=O)(=O)c1cccc(C(=O)N[C@H](C(=O)OCC(=O)NC(=O)NC)C(C)C)c1	·	24	0.7	0.8	·	31
O=C(O)CCS(=O)(=O)Cc1ccccc1F	-1	2	0.9	1	10	9
CCCn1c(=O)n(C)c(=O)c2c(SCC(=O)NCc3ccco3)nc(C3CC3)nc21	6	59*	0.9	0.4	-24	12
CCOCCCNC(=S)N1CCN(C(=O)C(=O)Nc2ccc(C(=O)OC)cc2)CC1	1	·	·	·	-9	·
CCOc1ccccc1N1CCN(S(=O)(=O)c2ccc3c4c(cccc24)C(=O)N3)CC1	58	73*	0.1	0.3	4	91*
COC(=O)CN(c1ccc(F)cc1)S(=O)(=O)c1ccccc1	5	6	0.9	0.9	-37	10
CCn1c(SCC(=O)n2c(C)c(C)c3ccccc32)nnc1-c1ccco1	4	-81	0.1	1.8	-14	87*
Cc1ccc2cc(CN(CCN3CCOCC3)Cc3nnnn3Cc3ccco3)c(=O)[nH]c2c1C	0	69*	0.6	0.3	-4	38
Cc1cc(C)cc(-n2c(SCC(=O)NCc3ccco3)nc3ccccc3c2=O)c1	-8	22	1	0.8	5	4
SMILES	Mac1 fbg enh	CYP2C9 inhib	CYP2C19 activ	CYP2C9 act	Mac1 fbg inh	CYP2C19 inh
COc1cc(Nc2nc3ccccc3n3nnnc23)cc(OC)c1OC	4	69*	0.7	0.3	-3	32
O=C(COc1ccc(Cl)cc1)N1CCCCC1	-4	-2	0.7	1	-2	35
CCCC(=O)Nc1ccc(Cl)c(NC(=O)c2cccnc2Cl)c1	·	8	1	0.9	·	2
N#Cc1cc(C(=O)c2cc(Br)ccc2O)cn(C2CC2)c1=O	4	11	0.5	0.9	6	51*
COC(=O)C1CCN(C(=O)c2ccccc2NC(C)=O)CC1	3	-2	0.9	1	-58	12
O=C(COc1ccccc1)Nc1ccccc1N1CCCCC1	2	78*	0.3	0.2	4	66*
CCOC(=O)CSc1nc2ccc(S(=O)(=O)N3CCOCC3)cc2[nH]1	4	21	0.9	0.8	-6	6
Cc1cccc(-c2nnc3sc(-c4ccccc4C)nn23)c1	-2	81*	0.1	0.2	1	89*
